Calls of active or inactive are those of the source. Rule for the calls, unless noted: active = hit-call score of the fitted dose curve at least 0.9, where 1 is the maximum; inconclusive = response in the unintended direction; inactive = score below 0.9.

The nature of one assay: CEETOX_H295R_MTT_cell_viability: Viability Assessment in the CeeTox HT-H295R MTT Assay (AID 2283718; active = hit-call score of the fitted dose curve at least 0.9, where 1 is the maximum; inactive = score below 0.9). In a few lines:
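Human H295R adrenal cells, prestimulated 48 h with 10 uM forskolin, were exposed 48 h to chemicals in 0.1% DMSO. Viability was measured in the same wells by MTT (0.5 mg/ml, 4 h, 37 C), absorbance 570/650 nm, as percent of controls.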
As for `CC(C)(O)c1coc(S(=O)(=O)NC(=O)Nc2c3c(cc4c2CCC4)CCC3)c1`, the call was inactive.

With `CC(C)=CCC/C(C)=C\CO`, the call was inactive.

For `CCCCCCCCO`, the compound was called inactive.

Turning to `C[C@](N)(Cc1ccc(O)c(O)c1)C(=O)O`, the call was inactive.

Take `CC1=CC(=O)CC(C)(C)C1`: the compound was called inactive.

For the compound `CNS(=O)(=O)c1cc(C(=O)N2CCC(CCN3C4CCC3CC(n3c(C)nc5ccccc53)C4)(c3cccc(F)c3)CC2)c(Cl)cc1F` (stereo unspecified), the outcome was inactive.

A short description of a further assay: Tanguay_ZF_120hpf_ActivityScore_legacy: (Legacy) Oregon State University Tanguay Lab 120 Hour Post-fertilization zebrafish Assay Score for Activity (AID 2283742). Put shortly:
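Dechorionated Tropical 5D embryos, one per well from 6 hpf, statically exposed to 120 hpf at 28 °C in 0.64% DMSO. Mortality and malformations scored binary by brightfield microscopy; activity score combines 18 endpoints, fitted positively versus DMSO.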
Turning to `O=C1CCCCCN1`, the result was inactive.

With `C=CC(=C)CCC=C(C)C`, the compound was classed as inactive.

Regarding `Cc1ccc(S(=O)(=O)O)cc1C`, the outcome was inactive.

Turning to `CC(=O)OC[C@H]1O[C@@](COC(C)=O)(O[C@H]2O[C@H](COC(C)=O)[C@@H](OC(C)=O)[C@H](OC(C)=O)[C@H]2OC(C)=O)[C@@H](OC(C)=O)[C@@H]1OC(C)=O`, the call was inactive.

As to `Cc1ccc(C)c(O)c1`, the compound was called inactive.

Turning to `COC(=O)c1ccccc1O`, the compound was called inactive.

As for `CC(O)CN(CCN(CC(C)O)CC(C)O)CC(C)O` (stereo unspecified), the result was inactive.

Turning to `CC(C)(O)c1coc(S(=O)(=O)NC(=O)Nc2c3c(cc4c2CCC4)CCC3)c1`, the call was inactive.

As for `CC(C)=CCC/C(C)=C\CO`, the result was inactive.

As for `O=C1OC(=O)C2C3C=CC(C3)C12` (stereo unspecified), the compound was called inactive.

As to `C1=CCCC=CCCC=CCC1`, the result was inactive.

Regarding `CC[C@H]1OC(=O)[C@H](C)[C@@H](O[C@H]2C[C@@](C)(OC)[C@@H](O)[C@H](C)O2)[C@H](C)[C@@H](O[C@@H]2O[C@H](C)C[C@H](N(C)C)[C@H]2O)[C@](C)(O)C[C@@H](C)C(=O)[C@H](C)[C@@H](O)[C@]1(C)O`, the compound was called inactive.

`CCCC(=O)OCC`: the call was inactive.

Consider `C1N2CN3CN1CN(C2)C3`, for which the result was inactive.

As for `COCCOc1cc2cc(C(=O)NC3CCN(C(C)C)CC3)n(CC(=O)Nc3ccc(Cl)cn3)c2cn1`, the outcome was inactive.

Regarding `CC(C)CCCCCCOC(=O)c1ccc(C(=O)OCCCCCCC(C)C)c(C(=O)OCCCCCCC(C)C)c1`, the call was inactive.

For the compound `O=C(O)CCN(C1(C(=O)NO)CCCC1)S(=O)(=O)c1ccc(Oc2ccc(F)cc2)cc1`, the compound was classed as inactive.

As for `CCOCCOCCOCCO`, the outcome was inactive.

On to `CCCCCCCCO`, for which the result was inactive.

With `O=C(O)CC(O)C(=O)O` (stereo unspecified), the compound was classed as inactive.

Regarding `CCNc1ccccc1`, the outcome was inactive.

For the compound `CCOCCO`, the compound was called inactive.

As for `O=C(O)c1cc(N=Nc2ccc(S(=O)(=O)Nc3ccccn3)cc2)ccc1O`, the compound was classed as inactive.

With `CCn1nc(Cc2ccccc2)cc1C1CCN(C[C@H]2C[C@H](N(C)[C@@H](C(=O)O)C(C)C)C[C@@H]2c2cccc(F)c2)CC1`, the result was inactive.

For the compound `C[C@](N)(Cc1ccc(O)c(O)c1)C(=O)O`, the call was inactive.

`CC1=CC(=O)CC(C)(C)C1`: the compound was classed as inactive.

For `CC(=O)c1ccc2c(c1)[C@H](NC(=O)c1ccc(F)cc1)[C@@H](O)C(C)(C)O2`, the compound was classed as inactive.

On to `CNS(=O)(=O)c1cc(C(=O)N2CCC(CCN3C4CCC3CC(n3c(C)nc5ccccc53)C4)(c3cccc(F)c3)CC2)c(Cl)cc1F` (stereo unspecified), for which the result was inactive.

Turning to `Nc1cccc(N)c1`, the compound was called inactive.

As for `CC(C)=CCCC(C)CCO` (stereo unspecified), the call was inactive.

(Values after PubChem BioAssay (EPA / NIEHS).)
